About 2,000 (0.91%) of roughly 220,000 compounds were called active. About 2% were inconclusive and are not listed. The list is a sample of the results. Potency and affinity values are given separately. Values without a mark were called inactive. Rule as the data show it: inconclusive = inhibition above about 80% without an active follow-up result; inactive = below that; test concentration not stated here.
Assay: M. tuberculosis H37Rv growth inhibitors, H37Rv strain (AID 1626);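 also: bacteria incubated seven days before Alamar blue readout; 0% = bacteria only wells and 100% = bacteria with antibiotic wells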
Conditions: active compounds read high, concentration not given here

| SMILES | inhibition [%] |
| --- | --- |
| C=CCN(c1ccccc1)S(=O)(=O)c1cccc(C(=O)O)c1 | -12.8 |
| Cc1ccc(-n2nnnc2Sc2nc([N+](=O)[O-])nn2C)cc1 | 0.83 |
| Cc1ccc(C)c(-n2nnnc2Sc2nc([N+](=O)[O-])nn2C)c1 | -10.2 |
| Cc1ccc(C2(c3noc(CN4CCC(c5ccncc5)CC4)n3)CCCC2)cc1 | 13.7 |
| O=CC1=C(N2CCOCC2)/C(=C\c2ccccc2)CC1 | 0.77 |
| O=C(O)c1ccc(N/N=C/C2=C(N3CCOCC3)C(=C\c3ccccc3)/CC2)cc1 | -3.9 |
| CC(=O)Nc1ccc(NC(=O)/C=C/c2cccc(C(F)(F)F)c2)cc1 | 0.39 |
| CCc1ccc2c(c1)C(c1ccncc1)=NNC(c1ccccc1)=N2 | 8.68 |
| CCCC(=O)Nc1nnc(SCC(=O)Nc2ccc3c(c2)OCO3)s1 | 5.81 |
| CN1CCN(C(=O)c2ccc(CSc3nc4ccncc4n3Cc3ccc(F)cc3)cc2)CC1 | -0.01 |
| COc1ccc2nc(C)cc(C(=O)O)c2c1 | 0.85 |
| O=C(COc1ccc(Cl)cc1)N1CCN(C/C=C/c2ccccc2)CC1 | 0.36 |
| O=C(CN1CCN(C/C=C/c2ccccc2)CC1)Nc1ccc(F)cc1F | -0.62 |
| COc1ccc(C)cc1NC(=O)CN1CCN(C/C=C/c2ccccc2)CC1 | -3.7 |
| O=C(COc1ccccc1)N1CCN(C/C=C/c2ccccc2)CC1 | -6.49 |
| O=C(CN1CCN(C/C=C/c2ccccc2)CC1)Nc1ccccc1C(=O)NC1CC1 | -0.65 |
| COc1ccccc1NC(=O)C(C)N1CCN(C/C=C/c2ccccc2)CC1 (stereo not given) | 11.9 |
| Cc1n[nH]c(=O)nc1NCc1ccc(Cl)cc1 | 0.09 |
| CC(C)(C)NC(=O)COC(=O)CCC(=O)c1ccc(F)cc1 | -0.61 |
| Cc1ccc(/C=N/NC(=O)CNC(=O)c2ccc(S(=O)(=O)N(C)C)cc2)cc1 | -4.56 |
| Cc1ccnc(NS(=O)(=O)c2ccc(NC(=O)/C=C/c3cccs3)cc2)n1 | 11.1 |
| CCOC(=O)C1C(c2ccccc2)NC(=S)NC1(C)O (stereo not given) | 1.27 |
| COc1ccc(Nc2ncc(C(=O)O)c3ccccc23)cc1 | 5.05 |
| Cc1cc2ccc(C)c(C)c2nc1SCC(=O)c1cccs1 | -3.91 |

| SMILES | inhibition [%] |
| --- | --- |
| Nc1nc(NCC2CCCO2)nc(NCC2CCCO2)c1[N+](=O)[O-] (stereo not given) | -0.89 |
| O=C(CCCCCN1C(=O)C2C3C=CC(C3)C2C1=O)Nc1nccs1 (stereo not given) | -6.21 |
| CCc1cccc(C)c1NC(=S)N1CCCCC1c1cccnc1 (stereo not given) | 1.2 |
| COC(=O)C(C#N)c1nc2ccccc2nc1N1CCN(Cc2ccc3c(c2)OCO3)CC1 (stereo not given) | -4.28 |
| CC(C)COC(=O)C(C#N)c1nc2ccccc2nc1N1CCN(Cc2ccc3c(c2)OCO3)CC1 (stereo not given) | 2.75 |
| CC(N=C1NC(C)(C)Cc2ccccc21)C(=O)O (stereo not given) | -3.94 |
| Cn1c(Cn2c(=O)sc3ccccc32)nnc1SCC(=O)NC1CCCC1 | -8.44 |
| Cc1cc(C)n(C(=O)c2ccccc2[N+](=O)[O-])n1 | 6.43 |
| Cc1cc(C)n(C(=O)c2ccc([N+](=O)[O-])cc2N)n1 | -10.3 |
| CC1C=CCC2C(=O)N(c3ccc(Cl)cc3O)C(=O)C12 (stereo not given) | 10.7 |
| Cc1ccc2nc(/N=C(\N)NC(=O)N3c4ccccc4Sc4ccccc43)nc(C)c2c1 | 94.5 |
| COc1ccc2nc(/N=C(\N)NC(=O)C(C)(C)C)nc(C)c2c1 | 14.9 |
| COc1ccc(CN(CC2CCC(C(=O)O)CC2)C(=S)Nc2cc(C)ccc2C)cc1 (stereo not given) | 4.91 |
| O=C(NC1CSC/C1=N\O)c1ccccc1 (stereo not given) | -2.37 |
| COc1ccccc1/C=C/C(=O)c1ccc(Cl)cc1 | 19.9 |
| O=C(/C=C/c1ccccc1Cl)c1ccc(O)cc1 | 36.8 |
| COc1ccc(/C=C/C(=O)c2ccc(Cl)cc2)c(OC)c1 | 7.24 |
| COc1ccccc1/C=C/C(=O)c1ccccc1 | 5.69 |
| Cc1nc2nc(SCC(=O)C(C)(C)C)[nH]c2cc1Br | -3.7 |
| CC(C)(C)c1cc(NC(=O)c2cccc([N+](=O)[O-])c2)no1 | 4.63 |
| CC1(c2nnc(-c3ccccc3)o2)CC(c2ccc(F)cc2)=NO1 (stereo not given) | -2.41 |
| COC(=O)c1ccc(N=c2sc(C(=O)OC)cc(=O)n2C)cc1 | 7.67 |
| CCOC(=O)c1ccc(N=c2sc(C(=O)OC)cc(=O)n2-c2ccc(C(=O)OCC)cc2)cc1 | 63.5 |
| COc1c(F)c(F)c(C(=O)O)c(Nc2cc(C)cc(C)c2)c1F | -9.39 |

| SMILES | inhibition [%] |
| --- | --- |
| O=c1cc(-c2ccc(F)cc2)oc2ccccc12 | -4.83 |
| O=c1cc(-c2ccccc2F)oc2ccccc12 | -6.27 |
| N#Cc1cccc(NC(=O)CC2CCCCC2)c1 | 1.61 |
| Cc1ccc(N2C(=O)NC(=O)/C(=C\c3ccc(N4CCOCC4)cc3)C2=O)cc1 | -2.37 |
| CS(=O)(=O)N1CCn2c1nc1ccccc12 | -12.2 |
| COc1ccc(C2C(C#N)=C(C)NC3=C2C(=O)CC(C)(C)C3)cc1 (stereo not given) | 6.62 |
| CC1=C(C#N)C(c2cccnc2)C2=C(CC(c3ccc(Cl)cc3)CC2=O)N1 (stereo not given) | 5.84 |
| COC(=O)C1=C(C(=O)OC)[C@@H]2N(Cc3ccccc3)c3ccccc3[C@@]23C[C@@H](C(=O)OC)N(C(=O)NC2CCCCC2)C3=N1 | -1.86 |
| CC(=O)c1ccc(NC(=O)C2CC(=O)N(Cc3ccccc3)C2)cc1 (stereo not given) | -1.96 |
| CCOc1nc(-c2ccc(Cl)cc2)nc2ccccc12 | -0.59 |
| CC(=O)N(c1ccc(Cl)cc1)c1c[nH]c2ccccc12 | -5.95 |
| O=C(CCl)N(c1ccc(Cl)cc1)c1c[nH]c2ccccc12 | 75.3 |
| O=C(CCl)N(Cc1ccccc1)c1ccccc1 | 77.7 |
| O=C(N(c1ccccc1)c1ccccc1)N(c1ccccc1)c1ccccc1 | -4.02 |
| CCn1cc(-c2cc(C(F)(F)F)n3nc(C(=O)O)cc3n2)c(C)n1 | -10.8 |
| COc1ccc(C)cc1NC(=O)C1CCCCC1C(=O)O (stereo not given) | -8.21 |
| CCOC(=O)C(NCc1ccc(F)cc1)(NC(=O)c1ccccc1)C(F)(F)F (stereo not given) | -7.14 |
| CC(C)(C)c1nn(-c2ccccc2)c2[nH]c(=O)c(CNc3ccc4c(c3)OCCO4)cc12 | 4.42 |
| CCc1ccc(NCc2cc3c(C)nn(-c4ccccc4)c3[nH]c2=O)cc1 | 26 |
| Cc1nn(-c2ccccc2)c2[nH]c(=O)c(CNCCN3CCOCC3)cc12 | 3.32 |
| CCOc1cccc(NCc2cc3c(C(C)(C)C)nn(-c4ccccc4)c3[nH]c2=O)c1 | 70.7 |
| Cc1nn(-c2ccccc2)c2[nH]c(=O)c(CNCc3ccc4c(c3)OCO4)cc12 | -1.83 |
| COc1cccc(NCc2cc3c(C(C)(C)C)nn(-c4ccccc4)c3[nH]c2=O)c1 | -5.67 |
| Cn1c(O)c(N=NC(=O)c2ccccc2O)c2ccccc21 | -0.85 |

| SMILES | inhibition [%] |
| --- | --- |
| Cc1cc(C2(c3ccc(O)c(C)c3)OC(=O)c3ccccc32)ccc1O | -1.73 |
| CC/C(C)=C1\SC(N2CCOCC2)=NC1=O | 1.74 |
| Cc1cc(C)nc(N2CCC(C(=O)NCc3ccccc3F)CC2)n1 | -8.28 |
| CC(=O)Nc1ccn(-c2ccccc2)n1 | 0.92 |
| O=C(Nc1ccn(-c2ccccc2)n1)c1ccccc1Br | 1.33 |
| CC(C)(C)C1CCc2sc(-c3nnc(CCl)o3)cc2C1 (stereo not given) | 43.6 |
| COc1cc2[nH]c(=O)n3nc(-c4ccccc4)nc3c2cc1OC | -2.98 |
| Cc1nc2ccc(Cl)cc2nc1C | -12.2 |
| Cc1nc(N)nc(Cl)c1Cc1ccc(Cl)cc1 | 3.47 |
| COC(=O)/C(C#N)=C/c1c[nH]c2ccccc12 | 7.57 |
| CCCCn1c(=O)c(C(=O)Nc2ccccc2)c(O)c2ccccc21 | -1.05 |
| CCCCCCn1c(=O)c(C(=O)Nc2c(C)n(C)n(-c3ccccc3)c2=O)c(O)c2ccccc21 | -5.05 |
| CCCCn1c(=O)c(C(=O)Nc2ccsc2C(=O)OC)c(O)c2ccccc21 | 1.97 |
| CCCCCn1c(=O)c(C(=O)Nc2ccccc2S(N)(=O)=O)c(O)c2ccccc21 | 6.87 |
| CCN(CC)S(=O)(=O)c1cc(C(=O)OCC(=O)NC(=O)c2cccn2C)ccc1C | -5.23 |
| O=C(CCNc1ccc(F)cc1)c1cc2ccccc2o1 | -9.46 |
| Cn1cc(Br)c(C(=O)NNC(=O)c2ccc(Br)cc2)n1 | 6.79 |
| CCN(CC)c1ccc2c(c1)C(=O)N(C)C2=O | 7.2 |
| CCN(CC)c1ccc(NC(=O)CCCCCN2C(=O)c3ccccc3C2=O)cc1 | -10.5 |
| O=C(Nc1ccc2oc(-c3ccccc3Cl)nc2c1)c1cncc(Br)c1 | -3.07 |
| CN(C)/C=N/c1nc(-c2ccc3c(c2)OCO3)cs1 | -11.6 |
| Brc1ccc(-c2csc(/N=C/N3CCCC3)n2)cc1 | 64.4 |
| COc1ccc(CNC(=O)C2C3C=CC4(CN(Cc5cccnc5)C(=O)C24)O3)cc1 (stereo not given) | -7.2 |

— PubChem BioAssay AID1626 (SRMLSC, 2009)
